p53 reactivator: restores transcriptional activity of mutant p53; H1299 p53-A138V BP100-luciferase reporter, luminescence, 24 h; hit rate 0.063% among 320,000; AID 504706; Potency, µM (top dose mostly 92.2 µM), hits mostly activators; also: nearly all actives have a fitted effect of over 45% in size
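H1299 (p53-null), stable ts p53-A138V + BP100-Luc; 1000 cells/well, Opti-MEM/10% FBS; cpd 4 pt, 1:5; 24 h, 37 deg C, 5% CO2; detection reagent 10 min RT; luminescence.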
ELG1 genotox: induces genotoxicity in HEK293T cells with luciferase-tagged ELG1 | HEK293T ELG1-luciferase reporter, luminescence, 16 h | Potency, µM (series often up to 46 µM), actives largely listed as activators | hit rate 1.3% among 330,000 | AID 504466; also: nearly all actives have a fitted effect of over 60% in size
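Reporter readout depends on ELG1 protein level, which increases with genetic stress. After 16 hr compound exposure at 37 °C, luciferase activity was quantified using ONE-Glo.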
NPC1 promoter act: activates the NPC1 promoter; Huh7 NPC1 promoter luciferase reporter, 24 h; Potency, µM (titrated, usually from 9.22 µM), hits mostly activators; AID 485313; hit rate 2.4% among 320,000; also: nearly all actives have a fitted effect of over 60% in size
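Quantitative HTS used a cell-based reporter: Huh7 cells stably bearing the NPC1 promoter upstream of luciferase were treated with compounds for 24 h, and promoter activation was read as luminescence.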
FLuc modulator: inhibits or activates purified firefly luciferase, miR-21 counter-screen; hit rate 6.9% among 360,000; AID 588342; Potency, µM (titrated, usually from 57.5 µM), hits mostly inhibitors; P08659; purified FLuc, Km substrates, luminescence inhibition; also: nearly all actives have a fitted effect of over 55% in size
Target sequence (P08659 whole entry, looked up): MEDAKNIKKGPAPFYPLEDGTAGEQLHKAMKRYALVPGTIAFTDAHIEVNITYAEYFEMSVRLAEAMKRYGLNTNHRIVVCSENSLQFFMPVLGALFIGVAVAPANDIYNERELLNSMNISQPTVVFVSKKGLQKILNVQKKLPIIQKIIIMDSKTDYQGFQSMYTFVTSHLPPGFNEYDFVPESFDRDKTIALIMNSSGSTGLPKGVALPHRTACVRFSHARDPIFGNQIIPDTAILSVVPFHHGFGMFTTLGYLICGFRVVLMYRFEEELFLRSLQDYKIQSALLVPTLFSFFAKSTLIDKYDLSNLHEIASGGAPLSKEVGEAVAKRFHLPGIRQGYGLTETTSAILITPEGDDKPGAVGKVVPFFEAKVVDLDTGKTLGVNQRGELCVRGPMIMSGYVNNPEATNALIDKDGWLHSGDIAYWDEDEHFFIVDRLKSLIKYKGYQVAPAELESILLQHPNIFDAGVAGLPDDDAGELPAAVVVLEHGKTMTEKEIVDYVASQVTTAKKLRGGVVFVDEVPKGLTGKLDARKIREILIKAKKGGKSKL
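Biochemical qHTS of compounds, final roughly 60 µM downward over six points, against 10 nM purified firefly luciferase using Km concentrations of substrates (10 uM D-luciferin, 10 uM ATP) in Tris acetate pH 7.5 buffer; luminescence output.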
SMN2 splice enh: enhancers of SMN2 splice variant expression; HEK293 SMN2-luciferase splicing reporter, luminescence, 30-36 h; Potency, µM (highest dose often 46.1 µM), most hits filed as activators; hit rate 2.8% among 210,000; also: nearly all actives have a fitted effect of over 55% in size
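HEK293 cells carry an SMN2 […]–luciferase reporter in which exon 7 inclusion puts luciferase in frame. Cells were plated 10-12 h before compound addition, then incubated 30-36 h at 37C. ONE-Glo luminescence was read; sodium butyrate at 4.5 mM final served as control.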
Rab9 prom act: activators of Rab9 promoter. hit rate 2.8% among 320,000. Potency, µM (top dose mostly 9.22 µM), hits mostly activators. Huh7 Rab9 promoter-luciferase reporter, luminescence, 24 h; also: nearly all actives have a fitted effect of over 60% in size
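Quantitative HTS format; Huh7 Rab9-luciferase reporter cells (1500/well) receive compound 2 h post-plating, incubate 24 h at 37 °C, then get luciferase reagent for 10 min before luminescence reading.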
Numbers stand for hits; 0 = inactive; ? = inconclusive; - = no result given; [ ] = remark or other dose. Compounds with a hit are over-represented: about 7.4% of the library has one in this group of screens. Calls follow the shape of the dose curve; as a rule, active = well fitted curve in the direction sought with a large enough effect; inconclusive = small, poorly fitted or top-dose-only effect, or another doubt; inactive = no such curve, though single readings can be large; an effect the other way counts as inactive or inconclusive.

SMILES | p53 reactivator | ELG1 genotox | NPC1 promoter act | FLuc modulator | SMN2 splice enh | Rab9 prom act
N/C(=N\OC(=O)c1ccccc1Cl)c1cccnc1 | ? | ? | 3.5µM | 4.3µM | 16µM | ?
Clc1ccc(CSc2nnc(-c3ccncc3)s2)cc1 | 0 | 0 | 0 | 0 | - | 0
O=C(Nc1ccccc1Cl)c1ccccc1Cl | 0 | 0 | 0 | 0 | 0 | 0
NC(=O)c1c(NC(=O)c2cccs2)sc2c1CCCCCC2 | ? | 0 | ? | 4.8µM | ? | 3.2µM
CN(c1ccccc1)S(=O)(=O)c1cccc(NC(=O)COc2cccc([N+](=O)[O-])c2)c1 | 0 | 0 | 0 | - | - | 0
Cc1ccc(OCC(=O)Nc2ccc(C(=O)OCc3cc(=O)n4ccsc4n3)cc2)cc1C | - | - | - | 0 | - | -
CCOC(=O)Cn1nc(-c2ccccc2)c2cnc3ccc(OCC)cc3c21 | - | - | - | 0 | 0 | -
O=C(NC(=S)Nc1cc(-c2nc3ccccc3[nH]2)ccc1Cl)c1ccc2c(c1)OCO2 | 0 | 0 | 0 | 6.7µM | 0 | 0
O=C(Cc1cccs1)N[C@@H]1c2ccccc2CC[C@H]1OCc1ccccc1 | 0 | 0 | - | - | - | -
COC(=O)c1ccccc1NC(=O)CNc1ccc(F)c(S(=O)(=O)N2CCOCC2)c1 | 0 | 0 | 0 | 0 | - | 0
CN(C)/C=C/C(=O)c1ccc(-c2ccc(Cl)cc2Cl)o1 | 0 | ? | ? | 9.5µM | ? | 4.5µM
CCOC(=O)[C@H]1[C@H]2COc3ccc(C)cc3[C@@H]2N2C(=O)c3cc(C)ccc3NC(=O)[C@@]12C | 0 | 0 | - | - | - | -
CC(=O)Nc1ccccc1C(=O)C(=O)Nc1cccc(Br)c1 | 0 | 0 | ? | 0 | 0 | 2.5µM
COc1ccc(NC(=S)N2CCC(C(O)(c3ccccc3)c3ccccc3)CC2)cc1 | 0 | 0 | 0 | 0 | 0 | 0
COc1ccc2c(c1OC)C(=O)OC2Nc1nc(-c2ccc(-c3ccccc3)cc2)cs1 (centres undefined) | ? | 3.3µM | 0.71µM | 1.3µM | 2.2µM | 0.71µM
O=C(/C=C/c1cccs1)c1ccc([N+](=O)[O-])cc1 | 0 | 0 | 0 | 4.3µM | - | 0
COc1ccc(NC(=O)Cn2c(SCc3ccc(F)cc3)nc3cccnc32)cc1OC | - | - | - | 2.69µM | - | -
Cc1cc(C(=O)COC(=O)CC2Sc3ccccc3NC2=O)c(C)n1-c1ccccc1 (centres undefined) | 0 | 0 | 0 | 6.01µM | 0 | 0
C(=N\n1cnnc1)/c1cn(-c2cccs2)nc1-c1ccccc1 | 0 | ? | 0 | 7.6µM | ? | 0
O=C(Nc1nnc(CC2=CCCCC2)s1)c1cccs1 | 0 | 15µM | ? | ? | 14µM | ?
CCOC(=O)C1C(=O)OC(C)(C)C1C(CC)C(=O)c1c(C)cc(C)cc1C (centres undefined) | 0 | 0 | 0 | 0 | - | 0
CCCN(Cc1nnc(-c2cccs2)o1)C(=O)CN1C(=O)NC2(CCCCC2C)C1=O (centres undefined) | 0 | 0 | 0 | 0 | - | 0
CC(C)Oc1ccc(C(=O)Nc2nc3ccccc3[nH]2)cc1 | 0 | ? | ? | 0.12µM | - | ?
c1ccc(-c2nnc3sc(-c4csc5c4CCCC5)nn23)cc1 | 0 | 0 | 0 | 15.1µM | ? | 0
COc1ccc(O)c(/C=N/NC(=S)Nc2cccnc2)c1 | 0 | 0 | 0 | 9.5µM | 0 | 0
SMILES | p53 reactivator | ELG1 genotox | NPC1 promoter act | FLuc modulator | SMN2 splice enh | Rab9 prom act
Cc1cc(C(=O)COC(=O)C2=NNC(=O)CC2)c(C)n1-c1ccccc1 | 0 | 0 | 0 | 1.9µM | 0 | 0
COc1ccc(CN2C(=NC(=O)C3CCCO3)SC3CS(=O)(=O)CC32)cc1 (centres undefined) | 0 | 0 | 0 | 0 | - | 0
COc1ccccc1C(=O)N/N=C/c1c[nH]c2ccccc12 | 0 | 0 | 0 | 16.9µM | - | 0
Cc1ccc(C)c(CNC(=O)Nc2ccccc2)c1 | ? | ? | ? | 13µM | - | ?
O=C(CCNS(=O)(=O)c1ccccc1F)NC1CCCCCC1 | 0 | 0 | 0 | 0 | - | 0
COc1ccc(CNC(=O)C2CCN(C(=O)Cc3ccccc3)CC2)cc1 | 0 | 0 | 0 | 0 | - | 0
CC(C)(C)c1ccc(-c2conc2N)cc1 | ? | 0 | ? | 2.7µM | 18µM | 2.5µM
CC(=O)N1N=C(c2ccccc2)CC1c1cn(C)c2ccccc12 (centres undefined) | ? | ? | 0 | 19µM | 0 | 0
CSc1ccc(NC(=O)C2CCN(c3ncccn3)CC2)cc1 | - | - | - | 0 | 0 | -
O=c1[nH]c(Cc2ccccc2Cl)nc2ccccc12 | 0 | 0 | 0 | 0 | 0 | 0
CC1CCC2(OC1)OC1CC3C4CC[C@@H]5CC(O)CC[C@@]5(C)C4CC(=O)[C@]3(C)C1C2C (some centres undefined) | - | - | - | - | 0 | -
Cc1ccc(OCCCCn2cnc3ccccc32)cc1 | 0 | 0 | 0 | ? | 0 | 0
CN(Cc1nc(-c2cccc(Cl)c2)no1)C1CCOCC1 | 0 | ? | ? | ? | - | 2µM
COCn1c(-c2cccc(Br)c2)nc2ccccc21 | 0 | ? | 0 | 16.9µM | - | 0
COc1cc(/C=C2/SC(=S)NC2=O)ccc1OS(=O)(=O)c1ccc(C)cc1 | 0 | 0 | 0 | 0 | 0 | 0
COc1cc(NC(=O)/C=C/c2ccccc2[N+](=O)[O-])cc(OC)c1 | ? | 0 | 0 | 21µM | ? | 0
COCCNc1nc(C)cc(-c2cc(-c3ccc(Cl)cc3)on2)n1 | 0 | 0 | 0 | 15.1µM | - | 0
Cc1ccc(-n2c(C)cc(C(=O)COC(=O)c3ccc[nH]c3=O)c2C)cc1C | 0 | ? | ? | 6µM | 7.1µM | ?
CC(C)(C)NC(=S)Nc1ccc(Nc2ccccc2)cc1 | 0 | 0 | 0 | ? | 0 | 0
Cc1cc(C(=O)N2CCN(c3ccccc3)CC2)c2c(C)nn(-c3cccc(F)c3)c2n1 | - | - | - | 0 | - | -
COc1ccc(OCCSc2nc(N)cc(N)n2)cc1 | 0 | 0.73µM | 4µM | 21µM | 0 | 4µM
O=C(N/N=C/c1ccc2c(c1)OCO2)c1cccc2ccccc12 | 0 | 0 | 0 | 0 | - | 0
CC(/C=N\NC(=O)c1ccc(C)nc1)=C\c1ccccc1 | 0 | 0 | 0 | 8.5µM | 0 | 0
CCN(CC(=O)Nc1ccccc1OC)C(=O)CSCc1ccc(C)cc1 | 0 | 0 | 0 | 0 | - | 0
O=C(Nc1cccnc1)c1ccc(-c2cc(Cl)ccc2Cl)o1 | 0 | 0 | 0 | 16.9µM | 0 | 0
SMILES | p53 reactivator | ELG1 genotox | NPC1 promoter act | FLuc modulator | SMN2 splice enh | Rab9 prom act
COCC(C)n1c(C)cc(C(=O)CSc2nc3ccccc3c(=O)[nH]2)c1C (centres undefined) | 0 | 0 | 0 | ? | 0 | 0
Oc1ccc(Nc2nc(-c3ccc(O)cc3)cs2)cc1 | ? | 8.2µM | 0 | 7.57µM | 22.4µM | 0
Cc1nc2cc3nc(C)sc3cc2s1 | ? | ? | ? | 12µM | ? | 3.98µM
CCOc1ccc(Nc2nc(-c3cccnc3)cs2)cc1 | - | ? | 2.24µM | ? | - | 2.24µM
CCC(C)NC(=O)CNC(=O)c1nn(-c2ccc(OC)cc2OC)c(=O)c2ccccc12 (centres undefined) | 0 | 0 | 0 | 0 | - | 0
CCOc1cc(C2NN=C(c3ccc(C)cc3)S2)ccc1O (centres undefined) | ? | ? | 3.2µM | 5.4µM | 16µM | 3.5µM

Source: PubChem BioAssay (National Center for Advancing Translational Sciences (NCATS))
